Results taken from PubChem BioAssay (EPA / NIEHS).
Inconclusive results are not listed. Active and inactive are the calls of the source. Rule for the calls, unless noted: active = hit-call score of the fitted dose curve at least 0.9, where 1 is the maximum; inactive = score below 0.9.

Legend:
[1] = molecular target: Retinoic acid receptor RXR-alpha (Homo sapiens) (UniProt P19793); assay: ATG_RXRa_TRANS: Attagene TRANS-FACTORIAL HepG2 Assay for human Retinoid X Receptor alpha (RXRa) (AID 2283012; active = hit-call score of the fitted dose curve at least 0.9, where 1 is the maximum)
Outline: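 Read-out: fluorescent reporter-transcript fragments quantified by capillary electrophoresis after RT-PCR. Transiently transfected HepG2 cells carrying GAL4-UAS reporters and NR-GAL4 chimeras were exposed to chemical for 24 h; activity scored as increase over DMSO.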

[2] = molecular target: human Thyroid Receptor alpha (THRa1), THRA (gene 7067) (UniProt P10827); assay: ATG_THRa1_TRANS: Attagene TRANS-FACTORIAL HepG2 Assay for human Thyroid Receptor alpha (THRa1) (AID 2283014; active = hit-call score of the fitted dose curve at least 0.9, where 1 is the maximum)
Outline: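 HepG2 cells transiently transfected with chimeric NR-Gal4 and GAL4-UAS reporter units, dosed 24 h. Reporter mRNA quantified by RT-PCR, fluorescent labeling, HpaI digestion and capillary electrophoresis; gain-of-signal fit versus DMSO.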

[3] = read-out: E-selectin (Homo sapiens) (UniProt P16581); assay: BSK_3C_Eselectin: BioMAP Diversity Plus: 3C Assay for Eselectin Biomarker Activity (AID 2283015); details: primary human endothelial cells (HUVEC); actives raise or lower the signal
Outline: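 Primary human umbilical vein endothelial cells (3C system), read 24 h after compound addition; E-selectin measured by ELISA. Bidirectional curve fitting against DMSO baseline; cytotoxicity by parallel SRB total-protein staining.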

[4] = read-out: Interleukin-1 alpha (IL1a), IL1A (gene 3552); assay: BSK_BE3C_IL1a: BioMAP Diversity Plus: BE3C Assay for Interleukin-1 alpha (IL1a) Biomarker Activity (AID 2283016); details: primary human bronchial epithelial cells; actives raise or lower the signal
Outline: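 ELISA read-out of IL-1a from human lung bronchial epithelial primary cells, 24 h post-dose. Gain or loss of signal fitted relative to DMSO negative control.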

[5] = read-out: Monocyte Chemoattractant Protein-1 (MCP1), CCL2 (gene 6347); assay: BSK_3C_MCP1: BioMAP Diversity Plus: 3C Assay for Monocyte Chemoattractant Protein-1 (MCP1) Biomarker Activity (AID 2283017); details: primary human endothelial cells (HUVEC); actives raise or lower the signal
Outline: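 Human umbilical vein endothelial cells (3C system) exposed to chemicals for 24 h; MCP-1 quantified by ELISA against the DMSO baseline with bidirectional fitting, and parallel SRB staining used to assess cytotoxicity.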

[6] = read-out: Monocyte Chemoattractant Protein-1 (MCP1), CCL2 (gene 6347); assay: BSK_4H_MCP1: BioMAP Diversity Plus: 4H Assay for Monocyte Chemoattractant Protein-1 (MCP1) Biomarker Activity (AID 2283018); details: primary human endothelial cells (HUVEC); actives raise or lower the signal
Outline: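 HUVEC primary cells, 24 h post-dose, MCP-1 by ELISA. Gain or loss of signal fitted bidirectionally vs DMSO baseline. Cytotoxicity: SRB stain (0.1% after 10% TCA fixation), read 560 nm, parallel cultures.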

[7] = read-out: Human Leukocyte Antigen - DR isotype (HLADR), HLA-DRA (gene 3122); assay: BSK_3C_HLADR: BioMAP Diversity Plus: 3C Assay for Human Leukocyte Antigen - DR isotype (HLADR) Biomarker Activity (AID 2283019); details: primary human endothelial cells (HUVEC); actives raise or lower the signal
Outline: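 HUVEC monoculture, HLA-DR measured by ELISA 24 h after chemical dosing. Fitted bidirectionally against DMSO baseline; parallel SRB staining assessed cytotoxicity, with 3C proliferation read by SRB at 48 h.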

[8] = read-out: Interleukin-8 (IL8), CXCL8 (gene 3576); assay: BSK_3C_IL8: BioMAP Diversity Plus: 3C Assay for Interleukin-8 (IL8) Biomarker Activity (AID 2283020); details: primary human endothelial cells (HUVEC); actives raise or lower the signal
Outline: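 HUVEC, 3C stimulation; 24 h compound exposure; IL-8 read by ELISA; gain or loss of signal fitted relative to DMSO control.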

[9] = read-out: Monokine induced gamma interferon (MIG), CXCL9 (gene 4283); assay: BSK_3C_MIG: BioMAP Diversity Plus: 3C Assay for Monokine induced gamma interferon (MIG) Biomarker Activity (AID 2283021); details: primary human endothelial cells (HUVEC); actives raise or lower the signal
Outline: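 HUVEC, 3C system; 24 h chemical exposure; MIG by ELISA; bidirectional fit vs DMSO baseline.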

[10] = molecular target: human Vitamin D Receptor (VDR), VDR (gene 7421) (UniProt P11473); assay: ATG_VDR_TRANS: Attagene TRANS-FACTORIAL HepG2 Assay for human Vitamin D Receptor (VDR) (AID 2283022; active = hit-call score of the fitted dose curve at least 0.9, where 1 is the maximum)
Outline: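 HepG2 cells were transiently transfected with GAL4-UAS reporter units and a chimeric VDR-Gal4 construct, then dosed for 24 hours. Reporter mRNA was quantified by RT-PCR, fluorescent labeling, HpaI digestion and capillary electrophoresis; gain of signal analysed vs DMSO.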

[11] = BSK_3C_SRB: Viability Assessment in the BioMAP Diversity Plus: 3C Assay (AID 2283023); details: primary human endothelial cells (HUVEC);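 note: fitted both ways against DMSO so a hit may be signal rise or drop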
Outline: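 Human umbilical vein endothelial cells in the 3C system, treated 24 h. Total protein measured by 0.1% sulforhodamine B staining after 10% TCA fixation, read at 560 nm; bidirectional fit versus DMSO.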

[12] = read-out: Matrix Metallopeptidase 1 (MMP1), MMP1 (gene 4312); assay: BSK_BE3C_MMP1: BioMAP Diversity Plus: BE3C Assay for Matrix Metallopeptidase 1 (MMP1) Biomarker Activity (AID 2283024); details: primary human bronchial epithelial cells; actives raise or lower the signal
Outline: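 ELISA read-out of MMP1 in human lung bronchial epithelial primary cultures, 24 h post-dose; bidirectional curve fit vs DMSO baseline, gain or loss of signal scored.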

[13] = BSK_3C_Vis: BioMAP Diversity Plus: 3C Assay for Morphology Visualization (AID 2283025); details: primary human endothelial cells (HUVEC);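 note: fitted both ways so gain or loss versus DMSO counts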;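 for AC50: light microscopy image of cell morphology used as background control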
Outline: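 HUVEC, 3C system; light microscopy of morphology at 24 h post-dose. Bidirectional fit vs DMSO baseline. Secondary readout, background-control function.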

[14] = read-out: Pselectin, SELP (gene 6403); assay: BSK_4H_Pselectin: BioMAP Diversity Plus: 4H Assay for Pselectin Biomarker Activity (AID 2283026); details: primary human endothelial cells (HUVEC); actives raise or lower the signal
Outline: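 HUVEC, 24 h chemical exposure; P-selectin read by ELISA. Bidirectional curve fit vs DMSO baseline; gain or loss of signal scored.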

[15] = BSK_4H_SRB: Viability Assessment in the BioMAP Diversity Plus: 4H Assay (AID 2283027); details: primary human endothelial cells (HUVEC);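 note: cells exposed to compound for 24 h before staining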;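 for AC50: curves fitted both ways versus DMSO so AC50 may be loss or gain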
Outline: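 HUVEC, 24 h post-dose; 10% TCA fix, 0.1% SRB stain, A560 nm. Total protein = overt cytotoxicity, parallel to biomarker read. Bidirectional fit vs DMSO baseline.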

[16] = BSK_BE3C_SRB: Viability Assessment in the BioMAP Diversity Plus: BE3C Assay (AID 2283028); details: primary human bronchial epithelial cells
Outline: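 Human bronchial epithelial primary cells in confluent culture, 24 h after chemical dosing; total protein by 0.1% SRB staining after 10% TCA fixation, read at 560 nm. Bidirectional fitting versus DMSO baseline.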

[17] = read-out: Thrombomodulin, THBD (gene 7056); assay: BSK_3C_Thrombomodulin: BioMAP Diversity Plus: 3C Assay for Thrombomodulin Biomarker Activity (AID 2283029); details: primary human endothelial cells (HUVEC); actives raise or lower the signal
Outline: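 HUVEC, 3C conditions; compound 24 h; thrombomodulin by ELISA; bidirectional curve fit vs DMSO baseline; parallel SRB total-protein staining for cytotoxicity.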

[18] = read-out: Urokinase-type plasminogen activator receptor (uPAR), PLAUR (gene 5329); assay: BSK_4H_uPAR: BioMAP Diversity Plus: 4H Assay for Urokinase-type plasminogen activator receptor (uPAR) Biomarker Activity (AID 2283030); details: primary human endothelial cells (HUVEC); actives raise or lower the signal
Outline: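 Human umbilical vein endothelial cells in the 4H system, 24 h after chemical dosing. Cell-surface uPAR measured by ELISA, fitted in both directions versus DMSO; cytotoxicity checked by SRB total protein in parallel cultures.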

[19] = read-out: Vascular endothelial growth factor receptor 2 (Homo sapiens) (UniProt P35968); assay: BSK_4H_VEGFRII: BioMAP Diversity Plus: 4H Assay for Vascular endothelial growth factor receptor 2 (VEGFR2) Biomarker Activity (AID 2283031); details: primary human endothelial cells (HUVEC); actives raise or lower the signal;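 for AC50: cell-surface VEGFR2 protein level quantified by ELISA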
Outline: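 Primary human umbilical vein endothelial cells (4H system), 24 h exposure; cell-surface VEGFR2 measured by ELISA. Bidirectional fitting versus DMSO; cytotoxicity checked in parallel by SRB total-protein staining.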

[20] = molecular target: human Retinoid X Receptor beta (RXRb), RXRB (gene 6257) (UniProt P28702); assay: ATG_RXRb_TRANS: Attagene TRANS-FACTORIAL HepG2 Assay for human Retinoid X Receptor beta (RXRb) (AID 2283013; active = hit-call score of the fitted dose curve at least 0.9, where 1 is the maximum)
Outline: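 Read-out: reporter mRNA induction via RT-PCR plus capillary electrophoresis fluorescence, analysed as signal increase relative to DMSO. Cells were human HepG2, transiently transfected with GAL4-UAS reporter constructs and chimeric receptor-Gal4 fusions, dosed for 24 h.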

Measured: AC50

E-selectin (Homo sapiens), sequence (P16581 whole entry, looked up): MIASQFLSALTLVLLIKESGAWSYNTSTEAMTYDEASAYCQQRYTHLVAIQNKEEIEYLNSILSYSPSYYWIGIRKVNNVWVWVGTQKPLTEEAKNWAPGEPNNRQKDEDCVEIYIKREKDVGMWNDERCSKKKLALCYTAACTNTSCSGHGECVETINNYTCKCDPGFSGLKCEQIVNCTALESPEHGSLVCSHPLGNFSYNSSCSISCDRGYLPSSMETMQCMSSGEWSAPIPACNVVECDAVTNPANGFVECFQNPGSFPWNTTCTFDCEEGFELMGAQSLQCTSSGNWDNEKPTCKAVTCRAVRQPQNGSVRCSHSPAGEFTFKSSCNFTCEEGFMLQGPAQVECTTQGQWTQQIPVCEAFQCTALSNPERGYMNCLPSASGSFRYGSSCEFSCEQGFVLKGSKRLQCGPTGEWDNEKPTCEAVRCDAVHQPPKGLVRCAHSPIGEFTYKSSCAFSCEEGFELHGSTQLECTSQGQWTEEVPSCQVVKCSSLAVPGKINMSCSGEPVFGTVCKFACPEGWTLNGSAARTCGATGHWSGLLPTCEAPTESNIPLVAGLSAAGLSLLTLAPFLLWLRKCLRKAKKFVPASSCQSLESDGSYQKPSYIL
human Retinoid X Receptor beta (RXRb), RXRB (gene 6257), sequence (P28702 whole entry, looked up, the tested form may be a part): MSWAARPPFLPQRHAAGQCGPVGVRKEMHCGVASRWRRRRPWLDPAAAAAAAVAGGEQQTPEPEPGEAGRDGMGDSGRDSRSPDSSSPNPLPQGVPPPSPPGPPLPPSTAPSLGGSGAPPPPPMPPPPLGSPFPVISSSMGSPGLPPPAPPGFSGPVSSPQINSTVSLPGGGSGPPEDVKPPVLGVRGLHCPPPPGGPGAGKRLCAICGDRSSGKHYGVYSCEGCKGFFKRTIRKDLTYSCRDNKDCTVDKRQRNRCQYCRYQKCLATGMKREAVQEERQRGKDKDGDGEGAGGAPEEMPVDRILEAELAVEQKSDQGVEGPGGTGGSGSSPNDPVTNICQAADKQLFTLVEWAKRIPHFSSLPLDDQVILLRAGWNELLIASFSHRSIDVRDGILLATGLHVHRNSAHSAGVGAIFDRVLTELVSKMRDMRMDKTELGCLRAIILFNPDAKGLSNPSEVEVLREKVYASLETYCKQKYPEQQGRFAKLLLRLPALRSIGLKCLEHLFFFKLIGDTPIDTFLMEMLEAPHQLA
Retinoic acid receptor RXR-alpha (Homo sapiens), sequence (P19793 whole entry, looked up, the tested form may be a part): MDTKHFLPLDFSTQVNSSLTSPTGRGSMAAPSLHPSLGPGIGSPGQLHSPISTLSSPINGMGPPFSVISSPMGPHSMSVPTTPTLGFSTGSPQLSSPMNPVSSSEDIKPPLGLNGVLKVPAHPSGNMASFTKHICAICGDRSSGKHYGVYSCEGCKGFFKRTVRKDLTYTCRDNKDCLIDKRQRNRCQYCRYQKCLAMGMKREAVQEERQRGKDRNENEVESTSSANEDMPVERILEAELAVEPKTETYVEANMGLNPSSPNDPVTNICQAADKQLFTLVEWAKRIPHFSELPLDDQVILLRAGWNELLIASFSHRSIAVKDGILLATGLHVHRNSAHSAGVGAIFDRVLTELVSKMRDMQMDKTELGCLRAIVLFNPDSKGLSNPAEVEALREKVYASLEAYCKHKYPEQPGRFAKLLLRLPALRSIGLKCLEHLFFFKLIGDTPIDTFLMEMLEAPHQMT
human Vitamin D Receptor (VDR), VDR (gene 7421), sequence (P11473 whole entry, looked up, the tested form may be a part): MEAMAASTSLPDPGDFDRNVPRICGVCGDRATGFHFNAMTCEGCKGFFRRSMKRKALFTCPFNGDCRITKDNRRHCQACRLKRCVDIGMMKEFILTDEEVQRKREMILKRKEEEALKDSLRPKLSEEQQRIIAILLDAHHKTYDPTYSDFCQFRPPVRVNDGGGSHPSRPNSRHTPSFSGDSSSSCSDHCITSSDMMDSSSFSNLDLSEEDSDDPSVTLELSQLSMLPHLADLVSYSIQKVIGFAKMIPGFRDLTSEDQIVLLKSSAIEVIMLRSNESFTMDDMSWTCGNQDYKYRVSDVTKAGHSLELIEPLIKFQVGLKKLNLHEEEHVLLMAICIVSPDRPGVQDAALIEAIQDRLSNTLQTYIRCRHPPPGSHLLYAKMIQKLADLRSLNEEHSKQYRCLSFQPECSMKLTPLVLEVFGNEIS
human Thyroid Receptor alpha (THRa1), THRA (gene 7067), sequence (P10827 whole entry, looked up, the tested form may be a part): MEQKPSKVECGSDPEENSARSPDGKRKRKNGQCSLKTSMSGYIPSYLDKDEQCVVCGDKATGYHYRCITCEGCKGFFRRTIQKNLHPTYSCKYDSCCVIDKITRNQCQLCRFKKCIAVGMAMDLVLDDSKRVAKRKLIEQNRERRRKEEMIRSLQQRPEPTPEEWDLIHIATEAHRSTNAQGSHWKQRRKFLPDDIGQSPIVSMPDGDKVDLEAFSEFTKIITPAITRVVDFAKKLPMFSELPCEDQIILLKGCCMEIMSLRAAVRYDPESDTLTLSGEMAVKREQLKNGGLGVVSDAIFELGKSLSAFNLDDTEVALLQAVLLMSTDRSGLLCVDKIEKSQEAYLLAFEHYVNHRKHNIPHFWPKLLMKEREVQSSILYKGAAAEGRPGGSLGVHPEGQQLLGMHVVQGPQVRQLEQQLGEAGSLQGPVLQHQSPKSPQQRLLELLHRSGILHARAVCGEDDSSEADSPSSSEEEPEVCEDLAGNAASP

CNCc1cc(F)ccc1Oc1ccc(Cl)c(Cl)c1
active: [3] 4.88 µM | [5] 20 µM | [6] 11.6 µM | [7] 32.4 µM | [8] 20 µM | [11] 27.6 µM | [14] 26 µM | [15] 26.1 µM | [18] 26.9 µM
not listed: [20]
inactive: all other assays above

C=CCOC(=O)c1ccccc1C(=O)OCC=C
not listed: [2] | [10] | [17]
inactive: all other assays above

Cc1ccc(Cl)cc1
not listed: [2] | [20]
inactive: all other assays above

O=c1c(O)c(-c2ccc(O)c(O)c2)oc2cc(O)cc(O)c12
inactive: [1] | [2] | [9] | [12] | [16] | [17]
active: [3] 34.7 µM | [4] 15.8 µM | [5] 15 µM | [6] 20 µM | [8] 14.5 µM | [11] 15.3 µM | [13] 37.5 µM | [14] 16.6 µM | [15] 30.1 µM | [18] 33.6 µM

CCCCCCC(=O)OCC
not listed: [20]
inactive: all other assays above

O=C(O)CCCCC(=O)O
not listed: [2] | [10] | [17]
inactive: all other assays above

O=c1[nH]cc(F)c(=O)[nH]1
active: [11] 20.4 µM
not listed: [2] | [17] | [18]
inactive: all other assays above

CC1(C)NC(=O)NC1=O
inactive: all assays above

CN1CCCC1=O
active: [20] 31.5 µM
not listed: [2]
inactive: all other assays above

CCOc1ccc2c(c1)C(C)=CC(C)(C)N2
active: [1] 100 µM | [20] 6.69 µM | [2] 100 µM | [10] 150 µM
inactive: all other assays above

CC(C)(C)c1cc(O)c(C(C)(C)C)cc1O
active: [1] 60.2 µM | [6] 2.88 µM | [7] 9 µM | [10] 61.2 µM | [13] 9.8 µM | [14] 5.24 µM | [15] 3.45 µM | [18] 4.17 µM | [19] 1.02 µM
inactive: [3] | [4] | [5] | [8] | [9] | [11] | [12] | [16] | [17]

CCCCCCOCCO
not listed: [20]
inactive: all other assays above

COc1cccc2c1C(=O)c1c(O)c3c(c(O)c1C2=O)C[C@@](O)(C(=O)CO)C[C@@H]3O[C@H]1C[C@H](N)[C@H](O)[C@H](C)O1
active: [2] 32.9 µM
inactive: [1] | [10]

Cc1cccc([N+](=O)[O-])c1C
not listed: [17] | [20]
inactive: all other assays above

CC(=O)OC/C=C(\C)CCC=C(C)C
not listed: [2] | [10] | [17]
inactive: all other assays above
